TDP1 cell noCPT: qHTS for Inhibitors of human tyrosyl-DNA phosphodiesterase 1 (TDP1): qHTS in cells in absence of CPT. actives 15% (n = 420,000). DT40 Tdp1-/- hTDP1 cells, no CPT, ATP luminescence, 48 h. Potency, µM (titrated, usually from 46.2 µM), actives largely listed as inhibitors; also: nearly all actives have a fitted effect of over 55% in size
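Readout: luminescence from CellTiter-Glo after 30 min in the dark at RT. Cells: DT40 Tdp1-/- with stable hTDP1, 400/well. Exposure: compounds alone, ≥48 hr, 37 °C.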
HT1080 IDH1KD tx: qHTS for induction of synthetic lethality in tumor cells producing 2HG: qHTS for the HT-1080-IDH1KD cell line. actives 2% (n = 360,000). Potency, µM (series often up to 46.1 µM), usual class: cytotoxic. HT-1080 IDH1 knockdown viability, ATP luminescence, 48 h
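HT-1080-IDH1KD cells (IDH1 knocked down), 750/well in RPMI with 5% FBS, treated with compound 48 h at 37 degrees C. Viability by CellTiter-Glo luminescence, normalised to DMSO and no-cell wells; concentration-response curves classed.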
HT1080-NT tox: qHTS for induction of synthetic lethality in tumor cells producing 2HG: qHTS for the HT-1080-NT fibrosarcoma cell line; HT-1080-NT fibrosarcoma viability, CellTiter-Glo ATP luminescence, 48 h; Potency, µM (doses to about 46.1 µM), usual class: cytotoxic; actives 1.6% (n = 360,000);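 also: NT is the 2HG producing partner of a matched IDH1 knockdown line; nearly all actives have a fitted effect of over 55% in size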
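Fibrosarcoma NT cells, 750 per well in 5% FBS RPMI, were exposed to compound for 48 hours. Viability: CellTiter-Glo luminescence.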
TDP1 cell CPT: qHTS for Inhibitors of human tyrosyl-DNA phosphodiesterase 1 (TDP1): qHTS in cells in presence of CPT; chicken DT40 Tdp1-/-;hTDP1 cells + 20 nM CPT, ATP luminescence, 48 h; Potency, µM (series often up to 46.2 µM), hits mostly inhibitors; actives 12% (n = 420,000); also: nearly all actives have a fitted effect of over 55% in size
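Cell growth measured by CellTiter-Glo luminescence after a minimum 48 h, 37 C compound exposure with 20 nM CPT in Tdp1-knockout DT40 cells stably expressing hTDP1, seeded 400/well; qHTS titration format.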
12-LOX inh: Primary qHTS assay for inhibitors of human arachidonate 12S-lipoxygenase (ALOX12): Round 2 | purified 12hLO, xylenol orange hydroperoxide absorbance | Potency, µM (titrated, usually from 108 µM), hits mostly inhibitors | Polyunsaturated fatty acid lipoxygenase ALOX12 (Homo sapiens), P18054 | actives 1.1% (n = 580,000)
Target sequence (P18054 whole entry, looked up): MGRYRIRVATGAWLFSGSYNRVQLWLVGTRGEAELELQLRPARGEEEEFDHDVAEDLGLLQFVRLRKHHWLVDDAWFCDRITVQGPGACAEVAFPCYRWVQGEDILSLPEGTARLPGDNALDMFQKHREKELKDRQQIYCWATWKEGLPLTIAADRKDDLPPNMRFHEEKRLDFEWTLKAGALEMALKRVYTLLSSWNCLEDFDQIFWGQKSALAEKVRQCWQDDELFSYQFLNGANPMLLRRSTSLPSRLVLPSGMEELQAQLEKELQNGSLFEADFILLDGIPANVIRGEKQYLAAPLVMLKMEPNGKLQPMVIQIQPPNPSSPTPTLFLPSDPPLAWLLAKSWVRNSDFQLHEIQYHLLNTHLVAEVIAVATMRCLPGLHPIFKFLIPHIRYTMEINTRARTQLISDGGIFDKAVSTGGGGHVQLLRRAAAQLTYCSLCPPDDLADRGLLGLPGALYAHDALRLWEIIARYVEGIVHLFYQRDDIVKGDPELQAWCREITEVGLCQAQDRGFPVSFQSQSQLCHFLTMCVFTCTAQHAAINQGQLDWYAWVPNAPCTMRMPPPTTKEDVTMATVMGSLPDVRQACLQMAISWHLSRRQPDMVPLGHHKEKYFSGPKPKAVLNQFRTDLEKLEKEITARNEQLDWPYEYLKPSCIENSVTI
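Purified human 12hLO at 150 nM in 25 mM Hepes, 0.01% Triton X-100, pH 7.0, preincubated 15 min at room temperature with compound. Reaction started with 40 uM arachidonic acid, 30 min at room temperature. Hydroperoxide measured by Fe-xylenol orange, 573/405 nm absorbance ratio.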
IL-1B inflam inh: qHTS for Inhibitors of Inflammasome Signaling: IL-1-beta AlphaLISA Primary Screen. THP-1 LPS/ATP IL-1B secretion, AlphaLISA, 16 h; stronger effect = lower value. activity change, % at 57.5 µM. actives 4.7% (n = 360,000). AID 743279, 2014; in the data active = activity change below about -50%; inconclusive = mostly about -30% to -49%
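Secreted IL-1B measured by AlphaLISA bead assay after 16 h compound exposure of THP-1 cells; compounds (final up to 57.5 uM) added 1 h before LPS (250 ng/mL) and ATP (1.25 mM) stimulation; lower signal means less secretion.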
A number is an active result; – = inactive; ? = inconclusive; · = no result shown; [ ] = another dose, or the depositor's remark. This is one part of a sample in which hits are shown more often than they occur. Unless noted, calls follow the shape of the dose curve; as a rule, active = well fitted curve in the direction sought with a large enough effect; inconclusive = small, poorly fitted or top-dose-only effect, or another doubt; inactive = no such curve, though single readings can be large; an effect the other way counts as inactive or inconclusive.

SMILES	TDP1 cell noCPT	HT1080 IDH1KD tx	HT1080-NT tox	TDP1 cell CPT	12-LOX inh	IL-1B inflam inh
CCN(CC)S(=O)(=O)c1cc(NS(=O)(=O)c2cccs2)ccc1C	5.8µM	–	–	–	–	–
COc1ccc(OC)c(CCNC(=O)C(C)n2nc(C)c3c(C)n(-c4ccc(C)cc4)nc3c2=O)c1 (stereo not drawn)	18µM	21µM	–	?	–	–
Cc1ccc(S(=O)(=O)N2CCOCC2)cc1NC(=O)CSc1nnc(C2CC2)n1C1CC1	–	–	–	–	?	–
CCO[C@H]1OC(C(=O)NCc2nc3ccccc3[nH]2)=C[C@@H](c2ccc(C(F)(F)F)cc2)[C@@H]1CCCO	16.4µM	–	–	?	–	?
COc1ccc(-c2c(C)oc3cc(OCc4ccccc4)ccc3c2=O)cc1OC	·	·	·	·	–	·
O=C(CCc1nnn2c1CN(S(=O)(=O)c1ccccc1)CC2)NC1CC1	·	·	·	·	–	·
Cc1sc2ncn(CC(=O)Nc3ccc(C(F)(F)F)cc3)c(=O)c2c1S(=O)(=O)N1CCN(C)CC1	1.3µM	·	·	?	–	·
CSc1ccc(C(=O)N2CCc3c(cnc(C)c3CNC(=O)c3cncs3)C2)cc1	?	·	·	–[9.04 µM]	–	·
CC(C)(C)n1nnnc1C(c1cccs1)N(Cc1ccccc1)Cc1cccnc1 (stereo not drawn)	26µM	–	–	21µM	–	–
Cc1ccc(S(=O)(=O)Nc2cc(C)cn(Cc3ccc(F)cc3)c2=O)cc1	?	?	–	26µM	–	–
COC[C@@H]1CN(C(=O)c2ccc(OC)nc2)C[C@H]1c1ccccn1	·	·	·	·	–	·
CCCCOc1ccc(C2=NC(c3cccs3)=Nc3ccc(OC)cc3N2)cc1	?	·	·	–	–	·
CCn1c2ccccc2c2cc(CNCc3ccc(OC)cc3OC)ccc21	10µM	?	–	?	?	-88
Cc1[nH]c2ccccc2c1/C=C/c1nc2ccccc2c(=O)n1-c1ccc([N+](=O)[O-])cc1	2.1µM	–	–	?	–	–
CCC1CCCCN1C(=O)CSc1nc2c([nH]c3ccccc32)c(=O)n1-c1ccc(OC)cc1 (stereo not drawn)	18µM	·	·	?	–	·
Cc1cc(C)cc(NC(=O)C(Nc2ccccc2)c2ccccc2)c1 (stereo not drawn)	–	–	–	18µM	–	–
Cn1c(C(=O)NCCN2CCN(Cc3ccccc3)CC2)cc2c(=O)n(C)c3ccccc3c21	23µM	–	–	23µM	–	–
COc1ccc2c(C)cc(N3CCN(Cc4ccccc4)CC3)nc2c1	–	–	–	–	–	–
CCn1c(=O)cc(OCC(=O)Nc2cc(OC)c(OC)c(OC)c2)c2ccccc21	?	·	·	15µM	–	·
O=C(NC1CCc2nn(CC3CC3)c(=O)n2CC1)c1n[nH]c2ccccc12 (stereo not drawn)	·	·	·	·	–	·
CC(C)(C)C(=O)Nc1nc2c(s1)CN(Cc1ccccc1)CC2	18µM	–	–	?	–	–
NS(=O)(=O)c1ccc(N2N=C(c3ccccc3)CC2c2cccc(Cl)c2)cc1 (stereo not drawn)	–	?	?	–	?	-70
CNc1snc(C)c1C(=O)OCC(=O)N(C)c1ccccc1	?	–	–	–	–	–
O=C(NCCC1CCN(C(=O)Nc2cc(F)ccc2F)CC1)C1CC1	·	·	·	·	–	·
COc1ccc(OC)c(S(=O)(=O)N2C[C@@H](Oc3cccnc3)C[C@H]2C(N)=O)c1	·	·	·	·	–	·
SMILES	TDP1 cell noCPT	HT1080 IDH1KD tx	HT1080-NT tox	TDP1 cell CPT	12-LOX inh	IL-1B inflam inh
CN(C)CCN(C(=O)c1ccc2c(c1)CCCC2)c1nc2cc3c(cc2s1)OCCO3	29µM	–	–	?	?	-58
COC(=O)c1ccc(Cn2nc(-c3ccc(C)c(C)c3)ccc2=O)cc1	?	–	–	?	–	–
Cc1ccc(CN(c2ccc(C(=O)N3CCc4ccccc4C3)cc2)S(C)(=O)=O)cc1	15µM	–	–	?	–	–
COc1ccc(CC(=O)N(Cc2ccsc2)C2CC2)cc1	·	·	·	·	–	·
COc1ccc(NC(=O)Cn2c(=O)c(-c3cc(C)ccc3NC(C)=O)nc3ccccc32)c(OC)c1	–	·	·	–	–	·
Cc1ccccc1-c1nc2ccccc2s1	·	·	·	·	–	·
CCO[C@H]1OC(C(=O)NCc2nc3ccccc3[nH]2)=C[C@@H](C)[C@@H]1CCCO	?	–	–	?	–	–
COc1cc(C2c3[nH]c4ccccc4c3CC3COC(=O)N32)cc(OC)c1O (stereo not drawn)	0.29µM	?	?	0.29µM	?	–
CC1CCC(C(C)C)C(OC(=O)COC(=O)c2cc(=O)c3ccccc3o2)C1 (stereo not drawn)	·	·	·	·	–	·
Cc1ccccc1Nc1nc(C(=O)NCc2ccccc2)cs1	·	·	·	·	–	·
COc1ccc(Nc2ccc(S(=O)(=O)N3CCCCC3)cc2[N+](=O)[O-])cc1	16µM	–	?	?	–	–
CN(C)C(=O)/C(C#N)=C\c1cc(Br)c(Sc2ccc(Cl)cc2)o1	15µM	–	–	?	·	-94
O=C(c1ccc(COc2ccccc2Br)cc1)N1CCCCCC1	16.4µM	–	–	?	–	–
CS(=O)(=O)N(CCc1ccccc1)CC(=O)N1CCN(c2ccccc2)CC1	–	–	–	–	?	–
O=C(Nc1nc(-c2ccccn2)cs1)c1ccc(F)c(S(=O)(=O)N2CCOCC2)c1	0.58µM	?	?	1.5µM	–	–
COc1cccc2c1OCC(C(=O)O)C2 (stereo not drawn)	–	?	–	–	?	–
O=C(NNC(=S)Nc1ccccc1)c1cc(-c2cccnc2)nc2ccccc12	–	–	–	–	?	–
CCOC(=O)C1=CCN(S(=O)(=O)c2ccc(Cl)cc2)C1c1cccc(C)c1 (stereo not drawn)	?	–	–	?	–	–
Oc1cccc(NC(=S)N=Nc2c(O)[nH]c3ccccc23)c1	13µM	?	?	?	?	–
CCOC(=O)c1oc2nc(CC(C)C)c3c(c2c1N)CCC3	15µM	–	–	?	?	?
Cc1ccc(CNC(=O)COc2cccc3c2OC(C)(C)C3)cc1	18µM	–	–	?	–	–
COc1cc(NS(=O)(=O)c2ccc(NC(=S)NC(=O)c3cccs3)cc2)nc(OC)n1	–	–	–	–	32µM	–
